Results taken from PubChem BioAssay (NCI).
The panel holds about 83,000 compounds, 20% with a hit somewhere; the sample as a whole holds those more often.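 A percent growth of 40 corresponds to 60% growth inhibition; 0 means no net growth; -100 means all cells died. Active threshold: below 10.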 Calls of active or inactive are those of the source.

tested on: OVCAR-8 ovarian; experiment: NCI-60 one-dose screen, 48 h (100 = growth as untreated, 0 = no growth, -100 = all killed); details: 10 µM unless noted

Row | Structure (SMILES) | growth
1 | O=C1CN(Cc2ccc(C(=O)NO)cc2)C(=O)[C@@H](Cc2ccccc2)N1 | 95.6% (inactive)
2 | COc1ncc(-c2ccc3nccc(C#CCCCCC(=O)NO)c3c2)cc1NS(=O)(=O)c1ccc(F)cc1F | -12.8% (active)
3 | CCCCCN(CCCCC)CCCCCCCCN1CCCc2ccccc21 | 89.1% (inactive)
4 | CC1Cc2c(Cl)ncnc2N(C)c2ccc(O)cc21 (stereo not drawn) | 29.7% (inactive)
5 | FC(F)(F)c1ccc2c(c1)Sc1ccccc1N2 | 96.7% (inactive)
6 | Cc1ccc2c(n1)C(=O)C(Cl)=C(Nc1ccc(N3CCN(C)CC3)cc1)C2=O | -62.6% (active)
7 | CCOc1cc(/C=N\NC(=O)N/N=C/c2ccc(O)c(OCC)c2)ccc1O | 52% (inactive)
8 | C1=C[C@H]2O[C@@H]1c1ccc3[nH]ccc3c12 | 104% (inactive)
9 | CC1(C)CC[C@]2(C(=O)O)CC[C@]3(C)[C@H](CC[C@@H]4[C@@]5(C)CCC(=O)C(C)(C)[C@@H]5CC[C@]43C)[C@H]2[C@H]1OC(=O)C(F)(F)F | -81.4% [100 µM] (active)
10 | [2H]C1([2H])CCN(C(=O)C2CC2)c2cc(NS(=O)(=O)c3ccc(-c4cccc(C(N)=O)c4)cc3)ccc21 | 53.9% (inactive)
11 | CCOC(=O)c1sc2nc(-c3cc(OC)c(OC)c(OC)c3)nc(N3CCOCC3)c2c1C | 44.1% (inactive)
12 | O=C(CCN1CCCCC1)c1ccc(Cl)cc1 | 113% (inactive)
13 | O=C1CC(C(F)(F)F)Cc2nc3ccc(Br)cc3cc21 (stereo not drawn) | 95.7% (inactive)
14 | NC(=O)c1cccc(-c2ccc(S(=O)(=O)Nc3ccc4c(c3)N(C(=O)C3CC3)CCC4)cc2)c1 | 57% (inactive)
15 | CCOC(=O)CCC[P+](c1ccccc1)(c1ccccc1)c1ccccc1 | 82.2% (inactive)
16 | CC1(C)CC[C@]2(C(=O)O)CC[C@]3(C)C(=CC[C@@H]4[C@@]5(C)C/C(=C/c6cccnc6)[C@H](O)C(C)(C)[C@@H]5CC[C@]43C)[C@@H]2C1 | 13.2% [100 µM] (inactive)
17 | CCC(Br)(CC)C(=O)c1ccc(OCC(=O)O)c(Cl)c1Cl | 97.4% (inactive)
18 | C#C[C@]1(O)CC[C@H]2[C@@H]3CC=C4c5nc(Nc6ccccc6[N+](=O)[O-])sc5CC[C@]4(C)[C@H]3CC[C@@]21C | 85.7% (inactive)
19 | O=C(N/N=C\c1cc(Cl)ccc1O)N/N=C/c1cc(Cl)ccc1O | 43.4% (inactive)

Row | Structure (SMILES) | growth
20 | C=C(C)[C@@H]1CC[C@]2(C(=O)NCCNCCNC(=O)OC(C)(C)C)CC[C@]3(C)[C@H](CC[C@@H]4[C@@]5(C)CCC(=O)C(C)(C)[C@@H]5CC[C@]43C)[C@@H]12 | 44.4% [100 µM] (inactive)
21 | Cc1cc(C)c(O)c(CNCCCNCc2cc(C)cc(C)c2O)c1 | 82.2% (inactive)
22 | O=C(Nc1ccc(C(=O)/C=C/c2ccc(N3CCOCC3)cc2)cc1)Nc1ccc([N+](=O)[O-])cc1 | 92.4% (inactive)
23 | C[C@H]1[C@H](C)CC[C@]2(C(=O)N3CCN(C)CC3)CC[C@]3(C)C(=CC[C@@H]4[C@@]5(C)C/C(=C/c6ccco6)C(=O)C(C)(C)[C@@H]5CC[C@]43C)[C@H]12 | 25.4% [100 µM] (inactive)
24 | Nc1nc(Cl)c2ncn(Cc3cc4c(cc3I)OCO4)c2n1 | 60.7% (inactive)
25 | CC1(C)OC2[C@@H](CNC(=O)NC(=O)NC(=O)CI)O[C@@H](n3cnc4c(NC(=O)Nc5ccccc5)ncnc43)[C@H]2O1 (stereo partly drawn) | 75.9% (inactive)
26 | Fc1cc2[nH]ncc2c2c3c(c(-c4cn[nH]c4C(F)(F)F)nc12)C1CCC3C1 (stereo not drawn) | 10.2% (inactive)
27 | CC1Cc2c(Cl)ncnc2N(C)c2ccccc21 (stereo not drawn) | 10.7% (inactive)
28 | C=C(C)[C@@H]1CC[C@]2(COCCCN)CC[C@]3(C)[C@H](CC[C@@H]4[C@@](C)(CCCNCCCN)[C@H](C(=C)C)CC[C@]43C)[C@@H]12 | -56.7% [100 µM] (active)
29 | CCCCCCSc1ncnc2nc[nH]c12 | 95.5% (inactive)
30 | C[C@@H]1C[C@H]2C(=O)O[C@@H](C)[C@H](NC(=O)[C@H](Cc3cc(F)cc(F)c3)NC(=O)Nc3ccc(C4CC4)cc3F)C(=O)N3CCC[C@H]3C(=O)N3CCCC[C@H]3C(=O)N[C@@H](C)C(=O)N2C1 | 11% (inactive)
31 | O=[N+]([O-])c1ccc(O)c(-c2nc3ccccc3s2)c1 | 92% (inactive)
32 | COc1cc2c(cc1OC(C)=O)C(=O)CCCC2 | 98.3% (inactive)
33 | COc1ccc(CC(C#N)c2ccc(Cl)cc2)cc1 (stereo not drawn) | 99% (inactive)
34 | COc1ccc(N(c2nc(-c3ccc([N+](=O)[O-])cc3)cs2)C(C)C)cc1 | 89.6% (inactive)
35 | C=C(C)[C@@H]1CC[C@]2(C)[C@H](CC[C@@H]3[C@@H]([C@@](C)(O)CCC=C(C)C)CC[C@]32C)[C@@]1(C)CCC(=O)O | 14.8% [100 µM] (inactive)
36 | CCOc1ccc(S(=O)(=O)Nc2ccc3c(c2)N(S(=O)(=O)CC)CCC3)cc1 | 77.5% (inactive)
37 | Cc1cnc(N)nc1OCCNC(=O)c1cccc(-c2ccc(S(=O)(=O)Nc3ccc4c(c3)N(C(=O)C3CC3)CCC4)cc2)c1 | 67.4% (inactive)
38 | Fc1cc2[nH]ncc2c2c3c(c(-c4cn[nH]c4)nc12)CCCC3 | 4.78% (active)
